Gal4-VP16 FLuc – VP16 counterscreen qHTS for inhibitors of ROR gamma transcriptional activity. Drosophila S2 Gal4-VP16 UAS-luciferase, luminescence, 20 h. Potency, µM (doses to about 53.6 µM), without a hit: top-dose activity, negative = inhibition, most hits filed as inhibitors. actives 3.5% (n = 310,000). AID 2546, 2010;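 note: Gal4-VP16 expression switched on by copper sulfate through the metallothionein promoter; nearly all actives have a fitted effect of over 50% in size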
RORgamma inh – qHTS for inhibitors of ROR gamma transcriptional activity | Nuclear receptor ROR-gamma (Mus musculus), P51450 | Drosophila S2 Gal4-RORgamma UAS-luciferase reporter, 20 h | Potency, µM (highest dose often 53.6 µM), for inactives: top-dose activity change, negative = inhibition, actives largely listed as inhibitors | actives 5.4% (n = 310,000) | AID 2551, 2010; note: nearly all actives have a fitted effect of over 60% in size
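Compounds are pin-transferred onto Drosophila Schneider cells expressing a copper-inducible Gal4–ROR gamma transactivation domain fusion. After 1 hr, copper sulfate is added to 700 uM final; luciferase is read 20 hr later.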
PLK1 PBD block – qHTS for Inhibitors of PLK1-PDB (polo-like kinase 1 - polo-box domain): Primary Screen; Potency, µM, for inactives: max response, negative = inhibition, most hits filed as inhibitors; actives 2.8% (n = 360,000); Plk1 PBD binding of FITC phosphopeptide, fluorescence polarization; AID 720504, 2013; note: series mostly up to about 57 µM; nearly all actives have a fitted effect of over 65% in size
Target sequence (P53350 whole entry, looked up, the tested form may be a part): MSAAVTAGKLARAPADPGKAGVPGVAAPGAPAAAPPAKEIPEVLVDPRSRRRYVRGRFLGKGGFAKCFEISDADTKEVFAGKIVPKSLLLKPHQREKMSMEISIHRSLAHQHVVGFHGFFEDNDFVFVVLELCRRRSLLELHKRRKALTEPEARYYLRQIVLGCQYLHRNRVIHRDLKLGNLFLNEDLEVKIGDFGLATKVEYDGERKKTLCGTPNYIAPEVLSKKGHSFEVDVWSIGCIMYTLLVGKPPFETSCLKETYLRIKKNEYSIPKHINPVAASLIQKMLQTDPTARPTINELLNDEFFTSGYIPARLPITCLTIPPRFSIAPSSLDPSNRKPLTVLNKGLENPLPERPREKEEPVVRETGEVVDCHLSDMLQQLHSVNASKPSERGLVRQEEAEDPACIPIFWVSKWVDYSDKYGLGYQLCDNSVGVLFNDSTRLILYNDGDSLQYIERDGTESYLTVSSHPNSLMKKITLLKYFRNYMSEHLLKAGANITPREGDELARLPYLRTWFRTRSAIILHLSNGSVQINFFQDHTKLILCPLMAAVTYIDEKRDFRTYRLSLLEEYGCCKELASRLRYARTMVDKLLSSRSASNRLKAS
ALDH1A1 inh – qHTS Assay for Inhibitors of Aldehyde Dehydrogenase 1 (ALDH1A1) | Aldehyde dehydrogenase 1A1 (Homo sapiens), P00352 | Purified ALDH1A1, NADH fluorescence, propionaldehyde substrate | Potency, µM (titrated, usually from 75.3 µM), for inactives: at the top dose activity, negative = inhibition, hits mostly inhibitors | actives 7.3% (n = 220,000); active = well fitted inhibition curve with a large enough effect, not every such curve was filed as active; inconclusive = small, poorly fitted or top-dose-only effect, or another doubt; inactive = no such curve, though single readings can be large or run the other way;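 note: plate controls were no enzyme wells and a reference inhibitor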
Sfp PPTase inh – qHTS Assay for Inhibitors of Bacillus subtilis Sfp phosphopantetheinyl transferase (PPTase). 4'-phosphopantetheinyl transferase ffp (Bacillus subtilis), Q9F4F7. Biochemical Sfp PPTase activity, qHTS. Potency, µM, without a hit: largest response in the series, negative = inhibition, hits mostly inhibitors. actives 3.5% (n = 310,000). AID 1490, 2009;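 note: the enzyme is Sfp with the accession as filed and its product quenches rhodamine fluorescence; 0% = enzyme reaction without inhibitor and -100% = no enzyme wells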
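Buffer: 50 mM Hepes-Na pH 7.6, 10 mM MgCl2, 0.01% Nonidet P-40, 0.01% BSA. Enzyme 15 nM, pre-exposed to compound 15 min; substrates then added and fluorescence change tracked over 30 min.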
Starred values were filed as active, the others as inactive; ? = inconclusive; . = no result shown; [ ] = remark or other dose. An excerpt weighted towards active compounds, which were near 12% of everything screened. Unless noted, calls come from the whole dose curve; as a rule, active = well fitted curve in the direction sought with a large enough effect; inconclusive = small, poorly fitted or top-dose-only effect, or another doubt; inactive = no such curve, though single readings can be large; an effect the other way counts as inactive or inconclusive. Unless noted, % is set by controls: 0 for no effect and ±100 for the full control effect; potency is the fitted concentration of half-maximal effect.

SMILES | Gal4-VP16 FLuc | RORgamma inh | PLK1 PBD block | ALDH1A1 inh | Sfp PPTase inh
N#CC1=C(N)Oc2n[nH]c(-c3ccccc3)c2C1c1cccnc1 (centres undefined) | 6% | 2% | -14% | -10% | 15%
O=C(c1cc(COc2ccc3ncccc3c2)on1)N1CCC[C@H]1CO | 5µM* | ? | 3% | . | 1%
CC(=O)c1ccc(OC2OCCOC2Oc2ccc(C(C)=O)cc2)cc1 (centres undefined) | -27% | ? | 3% | 9% | 18%
Cc1nn(CC(=O)OCC(=O)Nc2ccccc2[N+](=O)[O-])c(C)c1[N+](=O)[O-] | -10% | -9% | 7% | 4% | 1%
Cc1[nH]n(C2=NCCS2)c(=O)c1N=Nc1cccc(C(F)(F)F)c1 | 0.63µM* | 0.28µM* | -15% | 4% | 12%
Cc1cccc(-n2ncc3c(N(CCO)CCO)ncnc32)c1 | ? | ? | 2% | -9% | 18%
C/C(=N\NC(=O)c1ccc([N+](=O)[O-])cc1)c1cc2ccccc2oc1=O | ? | 16µM* | 30µM* | 0% | 13%
COC(=O)[C@@]1(C(C)C)N=C(c2cc(OC)c(OC)c(OC)c2)[C@]2(O1)C(=O)Nc1ccccc12 | . | . | 1% | . | .
COc1ccc(NC(=O)CSc2n[nH]c(-c3ccco3)n2)cc1 | ? | ? | 0% | -3% | -18%
COc1ccc(C(=O)Oc2c(CN3CCOCC3)cc(Cl)c3cccnc23)cc1 | 6.3µM* | 6.3µM* | 0% | 3% | -11%
NN(Cc1ccccc1)C(=S)Nc1ccc(Cl)c(Cl)c1 | ? | 11µM* | 3% | . | 13%
O=C(CCNc1n[nH]c(=O)[nH]c1=O)N/N=C/c1ccc(Cl)cc1 | -2% | 4% | -1% | 4% | 14%
Cc1ccc(-c2ccc(/C=C/C(=O)c3ccccc3)o2)cc1 | -27% | 18% | 1% | 3.2µM* | 11µM*
O=c1c(-c2ccc(F)c(F)c2)nc2cncnc2n1C1CC1 | -2% | -25% | . | 11% | 11%
CCOC(=O)C1=C(C)N(C)C(=O)NC1c1c(C)nn(-c2ccc(C)cc2)c1Cl (centres undefined) | -3% | -16% | 1% | 2% | -9%
COCCN(C(=S)Nc1ccc(C)cc1)C(C)c1ccco1 (centres undefined) | -14% | ? | -10% | . | 24%
COc1ccc(NC(=S)NCc2ccccc2Cl)c(OC)c1 | 7.1µM* | 13µM* | -5% | . | 19%
C=C[C@H]1CCC=C2C(=O)CCC[C@@H]21 | -6% | -40% | . | -5% | -5%
Cc1cc(C)c2c(-n3cccc3)c(C(=O)NNS(=O)(=O)c3ccccc3)sc2n1 | -13% | -1% | -7% | 4.5µM* | -8%
C/C(=N\NC(=O)c1cccc(S(=O)(=O)N2CCCC2)c1)c1cccs1 | ? | 13µM* | 27µM* | -6% | 19%
CCN(CC)S(=O)(=O)c1cccc(NC(=O)c2ccccc2Br)c1 | -15% | 7% | -6% | 11µM* | ?
O=C(NCc1ccc(F)cc1)c1ccc(CS(=O)(=O)Cc2ccc(F)cc2)o1 | 2% | ? | -5% | 0% | 24%
O=C(Nc1ccc(OC(F)F)cc1)Nc1cccc(C(F)(F)F)c1 | 25µM* | ? | -4% | -9% | -5%
CC1CN(CCCCOc2ccc3ccccc3c2)CC(C)O1 (centres undefined) | -13% | 11% | -9% | -8% | -11%
COCCOCC(O)CN1CCN(c2ccc(C)cc2)CC1 (centres undefined) | -13% | -9% | -16% | 11µM* | 79µM*
SMILES | Gal4-VP16 FLuc | RORgamma inh | PLK1 PBD block | ALDH1A1 inh | Sfp PPTase inh
CCOC(=O)c1c(-c2ccccc2)csc1NC(=O)CSc1nnc(C)s1 | ? | ? | 1% | -7% | 1%
CC12CCC=CC1=C(C=O)C1C2CCC2(C)C(O)CCC12 (centres undefined) | . | . | -13% | . | .
O=C1c2ccccc2C(=O)N1c1ccc(Cc2ccc(N3C(=O)c4ccccc4C3=O)cc2)cc1 | . | . | . | -1%[13.5 µM] | .
COCCn1c(=O)c(-c2ccc(F)cc2)nc2cnc(Nc3cccc(OC)c3)nc21 | -15% | 1% | . | 14% | 9%
CCOc1ccc(Br)cc1S(=O)(=O)Nc1ncn[nH]1 | 0% | -2% | -17% | . | 7%
CCOc1ccc(C(=O)NC(=S)Nc2ccccn2)cc1[N+](=O)[O-] | ? | 0.71µM* | -1% | ? | ?
COC(=O)c1sc(NC(=O)C(C)C)c(C(=O)OC)c1C | 1% | ? | 1% | ? | 16%
CCC(=O)OC1(C)C(=O)C=C2C=C(CCCNC(=O)OC(C)(C)C)OC=C2C1=O (centres undefined) | 7% | -16% | . | 1% | -4%
CC(C)(C)c1csc(NC(=O)c2cccnc2)n1 | 16% | ? | 2% | . | 9%
Cc1cccc(CNc2cc(-c3c(C)noc3C)ncn2)c1 | -5% | -38% | . | 6% | 5%
CCOC(=O)CC1(NC(=O)C2CCC(=O)N(Cc3ccccc3F)C2)CCCCC1 (centres undefined) | -4% | 12% | 27µM* | . | 18%
CC(C)(C)C1CCc2onc(C(=O)N3CCOCC3)c2C1 (centres undefined) | 19% | -2% | -14% | 25µM* | 1%
O=C(Nc1nc2ccccc2n1CCOc1ccc(Cl)cc1)c1ccco1 | 2.5µM* | 1.4µM* | -11% | ? | 7%
CC(/C=C/c1ccc(N(C)C)cc1)=N\N=C1\NC(=O)CC(C(=O)Nc2ccccc2)S1 (centres undefined) | 3.5µM* | 2.2µM* | 8% | ? | 9%
NNC(=O)c1ccc(O)cc1O | 3.2µM* | 1.3µM* | -7% | ? | 6%
CCC(=O)Nc1cccc(NC(=O)c2ccccc2Br)c1 | -5% | 4% | 0% | -6% | 27%
Cc1ccc2cc(C#N)c(N3CCN(C)CC3)nc2c1 | -9% | -34% | -9% | -9% | 2%
CC(C)OC(=O)CSc1nc(N)c(C#N)cc1C#N | 6% | 34% | -6% | ? | 26%
CCCCN(CCCC)S(=O)(=O)c1ccc(NC(=O)CN2CCOCC2)cc1 | ? | -5% | -2% | 13µM* | -4%
CC(=O)C1CN(S(=O)(=O)c2ccc(C)cc2)C(c2ccccc2)CC1C (centres undefined) | . | . | 0% | . | .
COc1cc(C2Nc3cc(Cl)c(S(N)(=O)=O)cc3S(=O)(=O)N2)ccc1OCc1ccccc1 (centres undefined) | -3% | 27% | 24µM* | ? | 27%
Cc1ccn2cc(-c3cccc(NC(=O)CCC(=O)O)c3)nc2c1 | 10µM* | 7.1µM* | 5% | . | 4%
O=C(COc1ccc(Cl)cc1)Nc1nnc(-c2ccc3c(c2)CCCC3)o1 | ? | -75% | -7% | 3% | ?
